PubChem BioAssay (NCI)
Compounds without any hit were thinned out: in the full panel of roughly 83,000, 20% have a hit.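 Activity criterion: percent growth below 10, measured after cells in 96-well plates were exposed to a single compound concentration for 48 hours.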 The source made the active and inactive calls.

How the values were obtained:
Assay in all cases: NCI-60 one-dose screen, 48 h (100 = growth as untreated, 0 = no growth, -100 = all killed)
Details in all cases: 10 µM unless noted
NCI-H23 lung = test system: NCI-H23 lung
NCI-H226 lung = test system: NCI-H226 lung
NCI-H322M lung = test system: NCI-H322M lung
HOP-62 NSCLC = test system: HOP-62 NSCLC
NCI-H460 lung = test system: NCI-H460 lung
HOP-92 NSCLC = test system: HOP-92 NSCLC
NCI-H522 lung = test system: NCI-H522 lung
A549/ATCC NSCLC = test system: A549/ATCC NSCLC
786-0 renal = test system: 786-0 renal
COLO 205 colon = test system: COLO 205 colon

Measured: growth

CC(C)(C)c1cc(NC(=O)Nc2ccc(-c3cn4c5c(sc4n3)CCc3c[nH]cc3-5)cc2)no1
inactive: NCI-H23 lung 13.9% | NCI-H226 lung 33.9% | NCI-H322M lung 47.6% | HOP-92 NSCLC 23.5% | NCI-H522 lung 32.4% | A549/ATCC NSCLC 28.7%
active: HOP-62 NSCLC -28.1% | NCI-H460 lung 4.38% | 786-0 renal -29.4% | COLO 205 colon -17.2%

CC(=O)OCCCCN1C=C/C(=C\C(=O)n2ccc3ccccc32)c2ccccc21
inactive: NCI-H23 lung 96.2% | NCI-H226 lung 88.5% | NCI-H322M lung 98.7% | HOP-62 NSCLC 108% | NCI-H460 lung 102% | HOP-92 NSCLC 97.6% | NCI-H522 lung 99.1% | A549/ATCC NSCLC 113% | 786-0 renal 107% | COLO 205 colon 108%

O=C(CSc1nnc(-c2ccc(Cl)cc2)n1-c1ccccc1)Nc1cccc(F)c1
inactive: NCI-H23 lung 23.6% | NCI-H226 lung 20.9% | NCI-H322M lung 36.7% | HOP-62 NSCLC 50.3% | NCI-H460 lung 17.4% | HOP-92 NSCLC 57.8% | NCI-H522 lung 52.2% | COLO 205 colon 80.1%
active: A549/ATCC NSCLC 2.72% | 786-0 renal 0.989%

CC1=C(C)C(=O)C(Nc2cccc(C(=O)OC(C)(C)C)c2)=C(Cl)C1=O
inactive: NCI-H23 lung 92.4% | NCI-H226 lung 91.3% | NCI-H322M lung 99.5% | HOP-62 NSCLC 103% | NCI-H460 lung 99.8% | HOP-92 NSCLC 56.4% | NCI-H522 lung 81.7% | A549/ATCC NSCLC 90.4% | 786-0 renal 96.5% | COLO 205 colon 118%

CC(=O)OC[C@]12CC[C@@H](C(=O)/C=C/c3cccnc3)[C@@H]1[C@H]1CC[C@@H]3[C@@]4(C)CC[C@H](OC(C)=O)C(C)(C)[C@@H]4CC[C@@]3(C)[C@]1(C)CC2
active: NCI-H23 lung 1.02% | NCI-H226 lung -70.5% | NCI-H460 lung 7.8% | HOP-92 NSCLC -29.1% | NCI-H522 lung -20.3% | COLO 205 colon -18.6%
inactive: NCI-H322M lung 53.5% | HOP-62 NSCLC 28.1% | A549/ATCC NSCLC 23.1% | 786-0 renal 27.2%

Cc1csc(/N=C(N)/N=C(\N)c2cccc(Br)c2)n1
inactive: NCI-H23 lung 89.1% | NCI-H226 lung 88.9% | NCI-H322M lung 95.6% | HOP-62 NSCLC 85.3% | NCI-H460 lung 98.1% | HOP-92 NSCLC 69.9% | NCI-H522 lung 80% | A549/ATCC NSCLC 101% | 786-0 renal 97.3% | COLO 205 colon 95.3%

CN1CCN(Cc2ccc(NC(=O)c3cncc(C#Cc4cnc5ccc(OCC(F)F)nn45)c3)cc2C(F)(F)F)CC1
active: NCI-H23 lung -51.2% | NCI-H226 lung -62.6% | NCI-H322M lung -35.4% | HOP-62 NSCLC -76.6% | NCI-H460 lung -85% | HOP-92 NSCLC -30.7% | NCI-H522 lung -75.9% | A549/ATCC NSCLC -61.6% | 786-0 renal -90.3% | COLO 205 colon -87.7%

O=C(CSc1cc[n+](CCCCO)c2ccccc12)n1ccc2ccccc21
inactive: NCI-H23 lung 95.8% | NCI-H226 lung 89.6% | NCI-H322M lung 96.8% | HOP-62 NSCLC 91.8% | NCI-H460 lung 99.2% | HOP-92 NSCLC 103% | NCI-H522 lung 99.4% | A549/ATCC NSCLC 103% | 786-0 renal 108% | COLO 205 colon 106%

CC(Nc1ncnc2ccc(-c3cnc(N)nc3)cc12)c1ccccc1 (stereo not given)
inactive: NCI-H23 lung 50.3% | NCI-H226 lung 20.6% | HOP-62 NSCLC 31.2% | NCI-H460 lung 35.1% | NCI-H522 lung 11.9% | A549/ATCC NSCLC 32.7% | 786-0 renal 23.7% | COLO 205 colon 49.6%
active: NCI-H322M lung 2.74% | HOP-92 NSCLC -0.545%

Cc1ccccc1NC(=O)Nc1nc2ccc([N+](=O)[O-])cc2s1
inactive: NCI-H226 lung 15.4% | 786-0 renal 13.1% | COLO 205 colon 10.9%
active: NCI-H23 lung 5.79% | NCI-H322M lung 9.34% | HOP-62 NSCLC 2.78% | NCI-H460 lung 5.87% | HOP-92 NSCLC -24.6% | NCI-H522 lung -10.9% | A549/ATCC NSCLC 9.2%

CC(=O)N1N=C(c2cc3ccccc3oc2=O)CC1c1cn(-c2ccccc2)nc1-c1ccc(C)cc1 (stereo not given)
inactive: NCI-H23 lung 100% | NCI-H226 lung 94.8% | NCI-H322M lung 101% | HOP-62 NSCLC 93% | NCI-H460 lung 104% | HOP-92 NSCLC 105% | NCI-H522 lung 97.4% | A549/ATCC NSCLC 97.3% | 786-0 renal 103% | COLO 205 colon 103%

COc1ccc(/C=N/NC(=O)CSc2nc(-c3cnccn3)cc(-c3cccs3)c2C#N)cc1
inactive: NCI-H23 lung 72.8% | NCI-H226 lung 75.1% | NCI-H322M lung 84.4% | HOP-62 NSCLC 53.4% | NCI-H460 lung 37.4% | HOP-92 NSCLC 63.1% | NCI-H522 lung 81.1% | A549/ATCC NSCLC 50.5% | 786-0 renal 22.6% | COLO 205 colon 68.1%

NC1[C@H]2CN(c3cnc(C(=O)Nc4cc(F)cc5cccnc45)cn3)C[C@@H]12 (stereo not given in full)
active: NCI-H322M lung 6.79%
inactive: NCI-H23 lung 84.5% | NCI-H226 lung 85.1% | HOP-62 NSCLC 82.4% | NCI-H460 lung 92.1% | HOP-92 NSCLC 24.8% | NCI-H522 lung 46.6% | A549/ATCC NSCLC 92.1% | 786-0 renal 75.2% | COLO 205 colon 18.5%

CCOC(=O)c1c(NC(=O)c2cccc(C(F)(F)F)c2)sc2c3c(ccc12)OCN(C)C3
inactive: NCI-H23 lung 83.6% | NCI-H226 lung 77.8% | NCI-H322M lung 18% | HOP-92 NSCLC 15.2%
active: HOP-62 NSCLC -87.6% | NCI-H460 lung -75.9% | NCI-H522 lung -15% | A549/ATCC NSCLC -77.7% | 786-0 renal -71.9% | COLO 205 colon -57.6%

CCn1c2ccc(/C=N/N(C)S(=O)(=O)CCN(C)C)cc2c2cc(/C=N/N(C)S(=O)(=O)CCN(C)C)ccc21
inactive: NCI-H23 lung 43.4% | NCI-H226 lung 40.8% | NCI-H322M lung 80.8% | HOP-62 NSCLC 101% | NCI-H460 lung 73.5% | HOP-92 NSCLC 42.4% | NCI-H522 lung 36% | A549/ATCC NSCLC 84.5% | 786-0 renal 50.3% | COLO 205 colon 92.8%

CN1CCN(c2ccc(Nc3nc(NCCCNS(=O)(=O)c4ccc(Cl)cc4)c4sccc4n3)cc2)CC1
inactive: NCI-H23 lung 65% | NCI-H226 lung 99.6% | NCI-H322M lung 33.7% | HOP-62 NSCLC 52.5% | HOP-92 NSCLC 49.4% | A549/ATCC NSCLC 21.9%
active: NCI-H460 lung 7.38% | NCI-H522 lung -65.8% | 786-0 renal -43.2% | COLO 205 colon -38.3%

COc1cc(-c2nc(-c3ccccc3)[nH]c2-c2ccnc(NCCCNS(=O)(=O)c3cccc(F)c3)n2)ccc1F
inactive: NCI-H23 lung 101% | NCI-H226 lung 83.9% | NCI-H322M lung 102% | HOP-62 NSCLC 130% | NCI-H460 lung 94.2% | HOP-92 NSCLC 134% | NCI-H522 lung 85.4% | A549/ATCC NSCLC 87.1% | 786-0 renal 98.4% | COLO 205 colon 93%

CCOC(=O)c1c(NCC(=O)Nc2cccc([N+](=O)[O-])c2)sc(C(C)=O)c1C
active: NCI-H23 lung -40.7% | NCI-H226 lung -61.3% | HOP-62 NSCLC 7.61% | NCI-H460 lung -29% | HOP-92 NSCLC -24.7% | NCI-H522 lung -32% | A549/ATCC NSCLC -13.5% | 786-0 renal -15% | COLO 205 colon -42.9%
inactive: NCI-H322M lung 95%

Cc1ccc2c(n1)C(=O)C(Cl)=C(Nc1ccc(C(=O)OC(C)(C)C)cc1)C2=O
active: HOP-92 NSCLC -54.9% [9.25 µM] | NCI-H522 lung -14.1% [9.25 µM] | 786-0 renal -56.4% [9.25 µM] | COLO 205 colon -46.1% [9.25 µM]
inactive: NCI-H23 lung 75.2% [9.25 µM] | NCI-H226 lung 85.8% [9.25 µM] | NCI-H322M lung 101% [9.25 µM] | HOP-62 NSCLC 106% [9.25 µM] | NCI-H460 lung 102% [9.25 µM] | A549/ATCC NSCLC 99.9% [9.25 µM]

C(=N\Nc1nc(N/N=C/c2ccc3c(c2)OCO3)nc(N2CCCCC2)n1)/c1ccc2c(c1)OCO2
inactive: NCI-H23 lung 101% | NCI-H226 lung 101% | NCI-H322M lung 98.5% | HOP-62 NSCLC 123% | NCI-H460 lung 90.6% | HOP-92 NSCLC 96% | NCI-H522 lung 91.9% | A549/ATCC NSCLC 91.4% | 786-0 renal 86.6% | COLO 205 colon 85.9%

Cc1ccc(-c2csc(N/N=C/c3cccs3)n2)cc1
inactive: NCI-H23 lung 79.4% | NCI-H226 lung 70.1% | NCI-H322M lung 97% | HOP-62 NSCLC 95.3% | NCI-H460 lung 99.4% | HOP-92 NSCLC 87.3% | NCI-H522 lung 73.3% | A549/ATCC NSCLC 84.2% | 786-0 renal 97.5% | COLO 205 colon 115%

C/C(=N/N)c1nnn(-c2ccc(Br)cc2)c1C
inactive: NCI-H23 lung 99.6% | NCI-H226 lung 91.5% | NCI-H322M lung 95.7% | HOP-62 NSCLC 93.7% | NCI-H460 lung 102% | HOP-92 NSCLC 93.4% | NCI-H522 lung 91.5% | A549/ATCC NSCLC 99.4% | 786-0 renal 103% | COLO 205 colon 115%

CCc1nnc(NC(=O)c2cc(-c3ccc(Cl)cc3Cl)oc2C)s1
inactive: NCI-H23 lung 85.7% | NCI-H226 lung 85.6% | NCI-H322M lung 85.4% | HOP-62 NSCLC 96% | NCI-H460 lung 53.9% | HOP-92 NSCLC 92% | NCI-H522 lung 79.4% | A549/ATCC NSCLC 77.1% | 786-0 renal 95.9% | COLO 205 colon 105%

CCOC(=O)c1ccccc1NC1=C(Cl)C(=O)c2nc(C)ccc2C1=O
inactive: NCI-H23 lung 81.5% | NCI-H226 lung 100% | NCI-H322M lung 101% | HOP-62 NSCLC 102% | NCI-H460 lung 99.8% | HOP-92 NSCLC 118% | NCI-H522 lung 102% | A549/ATCC NSCLC 107% | 786-0 renal 104% | COLO 205 colon 120%

NS(=O)(=O)c1ccc(CCn2c(-c3ccc(C(=O)O)cc3)nc(-c3ccccc3)c2-c2ccccc2)cc1
inactive: NCI-H23 lung 98.4% | NCI-H226 lung 98.3% | NCI-H322M lung 97% | HOP-62 NSCLC 104% | NCI-H460 lung 107% | HOP-92 NSCLC 94.6% | NCI-H522 lung 96.8% | A549/ATCC NSCLC 105% | 786-0 renal 103% | COLO 205 colon 112%

CC(C)(C)c1cc(NC(=O)Nc2ccc(-c3cn4c5c(sc4n3)CCc3cn(CCCN4CCCCC4)cc3-5)cc2)no1
active: NCI-H23 lung -84.2% | NCI-H322M lung -78.8% | HOP-62 NSCLC -50.3% | NCI-H460 lung -69.1% | NCI-H522 lung -55.3% | A549/ATCC NSCLC -79.6% | 786-0 renal -98.1% | COLO 205 colon 5.79%
inactive: NCI-H226 lung 92.6% | HOP-92 NSCLC 75.4%
